Data on five compounds can be found in PubChem BioAssay.

The nature of assay [1]: growth inhibition of DIPG glioma cells, dose response, cell-based, SU-DIPG-XVII, MIPE5.0, CellTiter-Glo, qHTS (AID 1347060; cut-off not given, nearly all actives have AC50 up to about 26 µM;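 for AC50: cells exposed to compound for 48 hours before viability readout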). The note with it: SU-DIPG-XVII viability, CellTiter-Glo ATP luminescence. (ATP-based viability assays read luminescence as a measure of living cells.)
Assay [2] can be described thus: growth inhibition of DIPG glioma cells, dose response, cell-based, SU-DIPG-XIII, MIPE4.0, CellTiter-Glo, qHTS (AID 1347061; cut-off not given, nearly all actives have AC50 up to about 37 µM;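 note: cells exposed to compound for 48 hours before readout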). The note with it: SU-DIPG-XIII viability, CellTiter-Glo ATP luminescence.
Assay [3] in a line: growth inhibition of DIPG glioma cells, dose response, cell-based, JHH-DIPG-1, MIPE4.0, CellTiter-Glo, qHTS (AID 1347062; cut-off not given, nearly all actives have AC50 up to about 27 µM;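 for AC50: cells exposed to compound for two days before readout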). The following applies: JHH-DIPG-1 viability, CellTiter-Glo ATP luminescence.
The nature of assay [4]: growth inhibition of DIPG glioma cells, dose response, cell-based, SU-DIPG-XIII, MIPE5.0, CellTiter-Glo, qHTS (AID 1347064; cut-off not given, nearly all actives have AC50 up to about 23 µM;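 for AC50: cells exposed to compound for 48 hours before the viability read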). The note with it: SU-DIPG-XIII viability, CellTiter-Glo ATP luminescence.
A short description of assay [5]: viability loss in pontine glioma line – cell-based, SU-DIPG-XXV, MIPE5.0, CellTiter-Glo, qHTS, dose response (AID 1347065; cut-off not given, nearly all actives have AC50 up to about 26 µM;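 note: cells exposed to compound for 48 hours before ATP readout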). The note with it: CellTiter-Glo ATP luminescence.
Assay [6] in a line: SU-DIPG-VI glioma cell viability, MIPE4.0 library, CellTiter-Glo luminescence, qHTS (AID 1347066; cut-off not given, nearly all actives have AC50 up to about 30 µM;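 note: cells exposed to compound for 48 hours before readout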). The note with it: CellTiter-Glo ATP luminescence.
Assay [7] is described as follows: SU-DIPG-XXV glioma cell viability, MIPE5.0 library, qHTS (AID 1347068; cut-off not given, nearly all actives have IC50 up to about 30 µM). (qHTS replaces the single test concentration by a dilution series.)
A short description of assay [8]: JHH-DIPG-1 glioma cell viability, MIPE5.0 library, CellTiter-Glo luminescence, qHTS (AID 1347067; cut-off not given, nearly all actives have AC50 up to about 26 µM;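 note: cells exposed to compound for 48 hours before readout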). The following applies: JHH-DIPG-1 glioma viability, CellTiter-Glo ATP luminescence.
A short description of assay [9]: sensitizers of A549 cells to miR-34 induction, primary screen, imaging, A549 dox-inducible miR-34, nuclei and caspase counts (AID 1347080;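 active = compounds whose cell count with miR-34 switched on is under 0.7 times the count with it off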). The note with it: A549 miR-34 inducible, Hoechst nuclei count, 48 h.
A short description of assay [10]: modifiers of HSF1 nuclear foci, imaging, Selleck Cancer Library (AID 1347162; in the data active = plate-normalised HSF1 focus index below about 0.46). The note with it: human cells, at 10 µM; SSMD: measured here: HSF1 foci SSMD mean; cell count: measured here: cell number; plate-normalised HSF1 focus index: stronger effect = lower value.
A short description of assay [11]: survival rescue of mitochondrial mutant cells in low glucose, primary screen, MELAS cybrids, Rieske KO mouse fibroblasts, CellTiter-Glo (AID 1508586;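 active = mean z-score across replicates of 1.96 or higher in either the MELAS or the Rieske mutant cell line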;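 note: z relative to plate mean and SD of compound and empty wells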).
Assay [12] can be described thus: ovarian cancer cell viability with rucaparib, profiling panel, oncology-focused library, rucaparib conditional (AID 1508598). The note with it: patient-derived ovarian cancer cells, CellTiter-Glo viability, 144 h, stronger effect = lower value.
[13] abbreviates: stronger effect = lower value, cell number ratio, induced over uninduced.
[14] abbreviates: measured here: relative caspase fold change +Dox/-Dox.
The mark [15] stands for this setting: measured here: total cells with miR-34 induction, stronger effect = lower value.
The mark [16] stands for this setting: measured here: total cells without miR-34 induction.
The mark [17] stands for this setting: MELAS cybrid survival, CellTiter-Glo 48 h, stronger effect = higher value.
Where [18] appears, read: Rieske KO mouse fibroblast survival, CellTiter-Glo 72 h.

Results filed as inconclusive are left out. Activity calls are given as the source filed them.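 Rule for the calls, unless noted: active = normalized viability below 100% at a tested concentration; inactive = the rest.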

Broadly, the AC50 is the concentration giving half of the maximal activity seen. The viability is a read-out of living cells in per cent, often relative to untreated cells.

`CC(C)(C)OC(=O)CN(Cc1ccc(Cl)cc1)Cc1ccc([N+](=O)[O-])s1`: the half-maximal activity concentration (AC50) was 18.6 µM (active) in assay [1], 16.6 µM (active) in assay [4] and 11.8 µM (active) in assay [5]. Besides, the compound was called inactive in assay [2], in assay [3], in assay [6] and in [7].

Turning to `Cn1cnc2c(F)c(Nc3ccc(Br)cc3Cl)c(C(=O)NOCCO)cc21`, the AC50 in [1] is 4.17 µM (active); in assay [2], 10.5 µM (active); in assay [3], 9.35 µM (active); in [4], 5.9 µM (active); in assay [5] it was 4.68 µM (active); in [8] it was 0.833 µM (active). Besides, the call in [6] was inactive. Moreover, the fold change is 1.01 (inactive) in assay [9] (setting [13]) and 0.759 in assay [9] (setting [14]). Also, the cell count in [9] (setting [15]) was 3770; in [9] (setting [16]), 3730; in [10] it was 7320. The same compound returned an SSMD in assay [10] of 2.54. The plate-normalised HSF1 focus index in [10] is 1.09 (inactive). The z-score in assay [11] (setting [17]) is -0.103 (inactive); in assay [11] (setting [18]), -0.489. In addition, the viability was 105% (inactive) in assay [12] (at 0.000305 µM, OCI-C5x cells, with rucaparib 10 µM, 100% = cells with rucaparib alone); 106% (inactive) in [12] (at 0.000305 µM, OCI-C5x cells, without rucaparib); 80.8% (active) in [12] (at 0.000305 µM, OCI-P5x cells, with rucaparib 20 µM, 100% = cells with rucaparib alone); 84.9% (active) in assay [12] (at 0.000305 µM, OCI-P5x cells, without rucaparib); 104% (inactive) in [12] (at 0.00122 µM, OCI-C5x cells, with rucaparib 10 µM, 100% = cells with rucaparib alone); 92.6% (active) in assay [12] (at 0.00122 µM, OCI-C5x cells, without rucaparib). The viability in assay [12] (at 0.00122 µM, OCI-P5x cells, with rucaparib 20 µM, 100% = cells with rucaparib alone) is 81.4% (active); in assay [12] (at 0.00122 µM, OCI-P5x cells, without rucaparib), 82.8% (active); in assay [12] (at 0.00488 µM, OCI-C5x cells, with rucaparib 10 µM, 100% = cells with rucaparib alone), 101% (inactive); in [12] (at 0.00488 µM, OCI-C5x cells, without rucaparib), 93.7% (active); in [12] (at 0.00488 µM, OCI-P5x cells, with rucaparib 20 µM, 100% = cells with rucaparib alone), 70.3% (active); in assay [12] (at 0.00488 µM, OCI-P5x cells, without rucaparib) it was 75.1% (active). For the same compound, the viability in assay [12] (at 0.0195 µM, OCI-C5x cells, with rucaparib 10 µM, 100% = cells with rucaparib alone) was 110% (inactive); in assay [12] (at 0.0195 µM, OCI-C5x cells, without rucaparib) it was 92.3% (active); in assay [12] (at 0.0195 µM, OCI-P5x cells, with rucaparib 20 µM, 100% = cells with rucaparib alone) it was 56.4% (active); in [12] (at 0.0195 µM, OCI-P5x cells, without rucaparib), 70.1% (active); in assay [12] (at 0.0781 µM, OCI-C5x cells, with rucaparib 10 µM, 100% = cells with rucaparib alone), 102% (inactive); in assay [12] (at 0.0781 µM, OCI-C5x cells, without rucaparib), 83.8% (active). Also, the viability was 53.5% (active) in assay [12] (at 0.0781 µM, OCI-P5x cells, with rucaparib 20 µM, 100% = cells with rucaparib alone); 65.2% (active) in [12] (at 0.0781 µM, OCI-P5x cells, without rucaparib); 104% (inactive) in assay [12] (at 0.313 µM, OCI-C5x cells, with rucaparib 10 µM, 100% = cells with rucaparib alone); 80.4% (active) in assay [12] (at 0.313 µM, OCI-C5x cells, without rucaparib); 43.6% (active) in assay [12] (at 0.313 µM, OCI-P5x cells, with rucaparib 20 µM, 100% = cells with rucaparib alone); 59.6% (active) in assay [12] (at 0.313 µM, OCI-P5x cells, without rucaparib). The viability was 84% (active) in assay [12] (at 1.25 µM, OCI-C5x cells, with rucaparib 10 µM, 100% = cells with rucaparib alone); 82.2% (active) in [12] (at 1.25 µM, OCI-C5x cells, without rucaparib); 38.2% (active) in assay [12] (at 1.25 µM, OCI-P5x cells, with rucaparib 20 µM, 100% = cells with rucaparib alone); 61.5% (active) in [12] (at 1.25 µM, OCI-P5x cells, without rucaparib); 49.5% (active) in [12] (at 5 µM, OCI-C5x cells, with rucaparib 10 µM, 100% = cells with rucaparib alone); 51.1% (active) in [12] (at 5 µM, OCI-C5x cells, without rucaparib). In addition, the viability in assay [12] (at 5 µM, OCI-P5x cells, with rucaparib 20 µM, 100% = cells with rucaparib alone) was 25.6% (active); in assay [12] (at 5 µM, OCI-P5x cells, without rucaparib) it was 32.7% (active).

In the case of `C[C@H]1[C@H](C)CC[C@]2(C(=O)O)CC[C@]3(C)C(=CC[C@@H]4[C@@]5(C)C[C@@H](O)[C@H](O)[C@@](C)(CO)[C@@H]5CC[C@]43C)[C@H]12`, the result in [1], in assay [2], in [3], in assay [4], in [5] and in [6] was inactive. Besides, the compound was called inactive in assay [7].

With `Cc1cc(C(=O)NOCCO)c(Nc2ccc(I)cc2F)n(C)c1=O`, the AC50 was 0.166 µM (active) in assay [1]; 0.132 µM (active) in assay [2]; 0.105 µM (active) in assay [3]; 0.132 µM (active) in assay [4]; 0.295 µM (active) in [5]; 0.059 µM (active) in assay [8]. Also, the results for the fold change in assay [9] (setting [13]) and in [9] (setting [14]) were 1.09 (inactive) and 0.434, respectively. The cell count was determined as 3770 in assay [9] (setting [15]) and 3450 in assay [9] (setting [16]). Besides, the z-score in [11] (setting [17]) was -0.704 (inactive); in assay [11] (setting [18]) it was -1.56.

Turning to `Cn1c(CNc2ccc(C(=N)N)cc2)nc2cc(C(=O)N(CCC(=O)O)c3ccccn3)ccc21`, the call in assay [1], in assay [2], in [3], in assay [4], in assay [5] and in assay [6] was inactive. In assay [7], the result was inactive.
